# In the library only some 19% were active in any assay of this set; here they are far more common.
# TDP1 cell noCPT = qHTS for Inhibitors of human tyrosyl-DNA phosphodiesterase 1 (TDP1): qHTS in cells in absence of CPT. DT40 Tdp1-/- hTDP1 cells, no CPT, ATP luminescence, 48 h. Potency, µM (top dose mostly 46.2 µM), for the others: top-dose activity change, negative = growth inhibition, actives largely listed as inhibitors. 420,000 compounds, 15% hits; note: potency is the fitted concentration of half-maximal effect; nearly all actives have a fitted effect of over 55% in size
#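 A cellular qHTS used chicken DT40 cells lacking endogenous Tdp1 but carrying stably transfected human TDP1. Compounds were applied without camptothecin, and cell growth kinetics were judged by ATP-dependent luminescence after ≥48 hr.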
# uPA generation = cell surface uPA generation inhibition; 330,000 compounds, 0.31% hits; cell surface uPA generation assay, qHTS; Potency, µM (doses to about 38.3 µM), without a hit: top-dose activity change, negative = inhibition, most hits filed as inhibitors; active = well fitted inhibition curve with a large enough effect; inconclusive = small, poorly fitted or top-dose-only effect; inactive = no such curve, though single readings can be large or run the other way; tested in mouse RAW 264.7 cells; note: potency is the fitted concentration of half-maximal effect; nearly all actives have a fitted effect of over 55% in size
# HT1080 IDH1KD tx = HT-1080 IDH1 knockdown cell toxicity (counter line). AID 686971. Potency, µM (series often up to 46.1 µM), for the others: at the top dose activity, negative = toxicity, actives largely listed as cytotoxic. 360,000 compounds, 2% hits. HT-1080 IDH1 knockdown viability, ATP luminescence, 48 h;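 note: potency is the fitted concentration of half-maximal effect; 0% = DMSO wells and -100% = cell-free medium wells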
#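 Viability of IDH1-knockdown HT-1080 fibrosarcoma cells was assessed by CellTiter-Glo after 48 h at 37 °C with titrated compound; concentration-effect curves were classified by fit quality and response size.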
# IL-1B inflam inh = inhibitors of inflammasome signaling (IL-1 beta secretion); THP-1 LPS/ATP IL-1B secretion, AlphaLISA, 16 h; stronger effect = lower value; activity change, % at 57.5 µM; 360,000 compounds, 4.7% hits; in the data active = activity change below about -50%; inconclusive = mostly about -30% to -49%
#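 Secreted IL-1B measured by AlphaLISA bead assay after 16 h compound exposure of THP-1 cells; compounds (final up to 57.5 uM) added 1 h before LPS (250 ng/mL) and ATP (1.25 mM) stimulation; lower signal means less secretion.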
# HT1080-NT tox = kills 2HG-producing HT-1080-NT fibrosarcoma cells | HT-1080-NT fibrosarcoma viability, CellTiter-Glo ATP luminescence, 48 h | Potency, µM (highest dose often 46.1 µM), inactives show at the top dose activity, negative = less viability, actives largely listed as cytotoxic | 360,000 compounds, 1.6% hits | AID 686970;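 note: NT is the 2HG producing partner of a matched IDH1 knockdown line; potency is the fitted concentration of half-maximal effect; 0% = DMSO-treated cells and -100% = media-only wells without cells; nearly all actives have a fitted effect of over 55% in size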
#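 Luminescent CellTiter-Glo readout after 48 hours of compound exposure at 37 degrees C defined viability of HT-1080-NT cells. Activity was normalized to DMSO wells and cell-free media wells; concentration-response curves were fitted and assigned curve classes.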
# TDP1 cell CPT = growth inhibition of DT40 Tdp1-/-;hTDP1 cells with camptothecin (screen for TDP1 inhibitors) | 420,000 compounds, 12% hits | AID 686979 | Potency, µM (doses to about 46.2 µM), for inactives: at the top dose activity change, negative = growth inhibition, usual class: inhibitors | chicken DT40 Tdp1-/-;hTDP1 cells + 20 nM CPT, ATP luminescence, 48 h; note: potency is the fitted concentration of half-maximal effect; nearly all actives have a fitted effect of over 55% in size
#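 Chicken DT40 Tdp1-/- cells complemented with human TDP1, 400 cells/well, exposed to compounds plus 20 nM camptothecin for at least 48 h at 37 C; viability read as ATP content by CellTiter-Glo luminescence.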
# An asterisk follows results filed as active; i = inactive; ? = inconclusive; · = not tested or not shown; [ ] = dose if it differs, or a comment. Unless noted, calls come from the whole dose curve; as a rule, active = well fitted curve in the direction sought with a large enough effect; inconclusive = small, poorly fitted or top-dose-only effect, or another doubt; inactive = no such curve, though single readings can be large; an effect the other way counts as inactive or inconclusive. Unless noted, % is set by controls: 0 for no effect and ±100 for the full control effect.
SMILES,TDP1 cell noCPT,uPA generation,HT1080 IDH1KD tx,IL-1B inflam inh,HT1080-NT tox,TDP1 cell CPT
CC1CCCN(CCOCCOc2ccc(Br)cc2Cl)C1 (stereo not drawn),18µM*,4%,?,?,?,18µM*
Cc1cc(=O)[nH]c(N/N=C/c2c(F)c(F)c(F)c(F)c2F)n1,10%,1%,10%,-92*,2%,-15%
CC(C)C(=O)NC(=S)Nc1ccccc1N1CCN(C(=O)c2ccc(Cl)cc2)CC1,16µM*,-1%,4%,-4,0%,?
COCC1CCN(Cc2cn(Cc3ccccc3)nc2-c2cc3ccccc3o2)CC1,-25%,-12%,?,-61*,-11%,?
Cc1cc(C)cc(OCC(=O)OCC(=O)NC2CC2)c1,8%,5%,2%,25,-1%,21%
C1=Cc2ccccc2/C1=C(\Cc1ccncc1)Oc1ccncc1,14µM*,·,·,·,·,11µM*
COc1ccc(N2CCN(S(=O)(=O)CCNC(=O)COc3ccc(Cl)cc3)CC2)cc1,0%,4%,-22%,-14,-8%,?
COCC(C)n1c(SCc2cc(=O)n3cc(C)ccc3n2)nc2ccccc2c1=O (stereo not drawn),10µM*,-4%,?,5,-25%,?
Cc1ccc(C)c(N2CCN(C(=O)C3CCN(S(=O)(=O)c4cccc5nsnc45)CC3)CC2)c1,18µM*,-5%,-23%,?,-15%,18µM*
Cc1ccc(S(=O)(=O)Nc2ccc3nc(N)sc3c2)cc1,12µM*,·,?,-3,-7%,13µM*
CCC(=O)N1CCN(c2ccccc2NC(=O)c2ccc([N+](=O)[O-])o2)CC1,18µM*,-3%,-27%,-55*,?,18µM*
CCOc1ncccc1C(=O)NCC(c1ccco1)N1CCCCC1 (stereo not drawn),?,1%,7%,-7,9%,21µM*
CCCN(CC(=O)Nc1ccccc1C)C(=O)/C=C/c1ccc(OC)c(OC)c1,-17%,·,-1%,-10,-5%,-29%
CC(=O)N1CCN(C2=Nc3cccc4cccc2c34)CC1,-3%,-5%,1%[9.24 µM],-66*,1%,-7%
CCc1ccc(NC(=O)Cc2c(C(=O)O)c(C)cn2C)cc1,-1%,·,·,·,·,-2%
COc1ncc2nc(C)c(=O)n(Cc3ccc(F)cc3)c2n1,-12%,·,·,·,·,-6%
CCN1CCN(c2cc(C)nc(-c3ccccc3O)n2)CC1,-12%,?,-11%,-69*,-13%,-3%
Cn1c(=O)c2c(nc(NCc3ccc4c(c3)OCO4)n2Cc2ccccc2)n(C)c1=O,?,-14%,?,-29,?,?
C[C@H]1CN([C@@H](C)CO)C(=O)CCCn2nncc2CO[C@H]1CN(C)C(=O)Nc1cccc(Oc2ccccn2)c1,-23%,·,-1%,11,-6%,-2%
CC(/C=C1\SC(=S)N(NC(=O)c2ccc(C)cc2)C1=O)=C\c1ccccc1,?,0%,-13%,-13,-9%,-19%
COc1ccc2[nH]c(=O)c(CN(C(=O)c3cccnc3)c3cc(C)ccc3C)cc2c1,-3%,5%,-1%,-5,-1%,8%
CCOCCCNC(=O)C1CCN(c2nn3cc(-c4ccc(F)cc4)nc3s2)CC1,15µM*,·,·,·,·,21µM*
Cc1cccc(Nc2nc(Nc3cccc(C)c3)nc(N3CCOCC3)n2)c1,9.2µM*,·,·,·,·,15µM*
COc1ccc(C(=O)C2C(c3ccc(-c4ccccc4[N+](=O)[O-])o3)NC(=O)NC2(O)C(F)(F)F)cc1 (stereo not drawn),18µM*,3%,10%,i,-1%,21µM*
O=C(c1ccc2c(c1)OCO2)C1CCCN(Cc2cc(F)ccc2-n2cccn2)C1 (stereo not drawn),-15%,-3%,-12%,6,-15%,-1%
SMILES,TDP1 cell noCPT,uPA generation,HT1080 IDH1KD tx,IL-1B inflam inh,HT1080-NT tox,TDP1 cell CPT
Cc1ccccc1NC(=O)COC(=O)c1ccccc1OCC(=O)Nc1ccc(Br)cc1,5%,·,·,·,·,-4%
COc1ccc(CCNC(=O)CN2CCN(c3ccccc3Cl)CC2)cc1,?,5%,?,-6,-22%,-22%
COc1ccc(-c2noc(Cc3ccc(Cl)cc3)n2)cc1OC,?,-1%,-14%,-28,3%,10µM*
COc1ccccc1NS(=O)(=O)c1cc(C(=O)N2CC(C)CC(C)C2)ccc1C (stereo not drawn),21µM*,·,-13%,7,-7%,?
CC1(C(=O)NCc2ccco2)Cc2c(-c3cccc(C(F)(F)F)c3)ccnc2O1 (stereo not drawn),2.9µM*,·,?,57,?,2.6µM*
CCc1ccc(NC(=O)CSc2ccnc(=O)[nH]2)cc1,-19%,·,·,·,·,5%
c1ccn2c(c1)nc1c2nc2ccccn21,-24%,·,6%,-10,10%,-26%
N=c1n(CCO)c2ccccc2n1CCOc1ccccc1,?,-3%,-1%,-9,-2%,?
COc1ccc(S(=O)(=O)Nc2ccccc2C(=O)N2CCOCC2)cc1Cl,16%,6%,-2%,26,5%,1%
O=C(c1cc2cc(F)ccc2[nH]1)N1CCN(C(=O)c2ccco2)CC1,21µM*,10%,-9%,-1,-9%,?
CCC/C(O)=C1\C(=O)CC(c2ccccc2)CC1=NC(C)C(=O)O (stereo not drawn),-12%,-3%,15%,10,17%,21%
CC(C)OCCCNC(=O)c1cn(C)c2ccc(S(=O)(=O)N3CCCCCC3)cc2c1=O,-25%,·,·,·,·,2%
COC(=O)c1c(NC(=O)COC(=O)c2ccc(O)cc2)sc2c1CCCCC2,29µM*,5%,-6%,-79*,2%,?
CCCCN(C)c1c(C)nc2ccc(C(=O)N(C)CCN(C)C)cn12,-2%,·,10%,5,2%,1%
CCN(Cc1ccccc1)C(c1ccc(C)cc1)c1nnnn1C(C)(C)C (stereo not drawn),?,0%,1%,-15,5%,?
CN(C)c1ccc(C2CC(=O)C=C(Nc3ccccc3N)C2)cc1 (stereo not drawn),-19%,-6%,2%,5,-5%,0%
COc1ccc2c(c1)CC/C(=C/c1cc(OC)c(OC)c(OC)c1)C2=O,15µM*,-1%,-7%,-85*,16%,?
Cc1ccc(-n2c(=O)c3oc4ccccc4c3n(CC(=O)Nc3ccc(F)c(Cl)c3)c2=O)cc1C,-19%,·,·,·,·,-14%
CCCCCCN1C[C@@H](O)[C@H](n2cc(-c3ccc(F)cc3)nn2)C[C@@H]1c1ccc(OC)cc1,?,·,4%,-3,2%,2%
O=c1cc2c(c(-c3ccccc3)n1Cc1ccccc1)[C@@H](CCO)NC2,-2%,-6%,6%,10,1%,-10%

# Source: PubChem
